Assay outcomes as filed in PubChem.
GALR2 agonist = GALR2 (human) receptor agonism. activation, % (concentration not given with the values). 0.48% of 140,000 active. GALR2-expressing cells, agonist activation read-out. AID 803; in the data active = activation above about 5%, passing the limit was not always enough;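 note: 0% = vehicle buffer wells and 100% = reference agonist at full effect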
Target sequence (O43603 whole entry, looked up): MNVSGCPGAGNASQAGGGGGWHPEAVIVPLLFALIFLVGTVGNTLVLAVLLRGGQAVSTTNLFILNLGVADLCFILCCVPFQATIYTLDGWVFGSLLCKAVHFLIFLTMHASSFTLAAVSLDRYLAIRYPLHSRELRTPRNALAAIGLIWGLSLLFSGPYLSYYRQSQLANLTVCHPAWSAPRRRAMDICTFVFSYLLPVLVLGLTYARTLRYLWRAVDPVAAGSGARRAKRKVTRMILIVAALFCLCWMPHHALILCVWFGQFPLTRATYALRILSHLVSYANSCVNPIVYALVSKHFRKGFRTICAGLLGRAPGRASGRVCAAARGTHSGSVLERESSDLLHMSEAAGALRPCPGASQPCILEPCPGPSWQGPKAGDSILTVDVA
PostGolgi yeast = growth inhibition of a yeast mutant, post-Golgi transport screen | post-Golgi transport phenotypic cell assay | inhibition, % at 10 µM | 0.9% of 98,000 active;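 note: yeast cells grown in 1536-well plates; yeast grown about 18 h at 30C before absorbance read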
S1P2 blocker = S1P2 (human) receptor antagonism; O95136; cell-based S1P2 antagonist assay, inhibition at 5 uM; inhibition, % at 5 µM; 0.21% of 97,000 active; AID 736; in the data active = inhibition above about 45%;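 note: CRE beta-lactamase reporter cells expressing human S1P2 stimulated with S1P; 0% = agonist at EC80 alone and 100% = agonist plus reference antagonist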
Target sequence (O95136 whole entry, looked up): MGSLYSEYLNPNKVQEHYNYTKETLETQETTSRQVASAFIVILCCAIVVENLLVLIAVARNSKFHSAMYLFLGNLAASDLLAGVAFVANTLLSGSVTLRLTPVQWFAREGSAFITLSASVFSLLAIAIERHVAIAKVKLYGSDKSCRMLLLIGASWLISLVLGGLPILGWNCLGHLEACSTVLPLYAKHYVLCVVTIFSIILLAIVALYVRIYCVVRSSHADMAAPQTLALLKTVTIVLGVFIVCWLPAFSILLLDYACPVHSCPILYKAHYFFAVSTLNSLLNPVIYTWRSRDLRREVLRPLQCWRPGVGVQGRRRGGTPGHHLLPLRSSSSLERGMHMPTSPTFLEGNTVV
S1P2 ag = agonists of human S1P2 receptor; O95136; S1P2-expressing cell line, agonist reporter read-out; activation, % at 4.5 µM; 0.46% of 97,000 active; AID 729; in the data active = activation above about 16%;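 note: 0% = vehicle low control and 100% = maximal reference agonist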
PostGolgi ctrl = yeast control strain growth, post-Golgi counter-screen. efflux-deficient yeast background strain, growth absorbance A615, 16 h. inhibition, % at 10 µM. 5% of 98,000 active. AID 738
GALR2 blocker = antagonists of human galanin receptor 2 (GALR2) | O43603 | GALR2-expressing cells, antagonist mode | inhibition, % at 4 µM | 0.39% of 140,000 active; in the data active = inhibition above about 27%;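 note: cells stimulated with galanin 1-16 at roughly its EC80; 0% = agonist challenge control and 100% = basal control without agonist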
An asterisk follows results filed as active; / = no result given. The full list was thinned out, with hits kept by preference. Cut-off read from the data, not from the text of the source, unless noted: active = inhibition above about 30%; inactive = the rest.

SMILES | GALR2 agonist | PostGolgi yeast | S1P2 blocker | S1P2 ag | PostGolgi ctrl | GALR2 blocker
O=c1c2c(n3cnnc3n1-c1ccccc1)-c1ccccc1CC21CCCCC1 | 0.5 | 12.5 | -26.8 | -3.1 | 19.6 | -1.6
Oc1c(C=Nc2cccnc2)sc2ccccc12 | -0.3 | 3.2 | 6.9 | -1.9 | 31.4* | 9.6
O=C(N/N=C/c1ccc(OC(=O)c2ccccc2)c([N+](=O)[O-])c1)c1ccc(O)cc1 | 0.5 | / | / | / | / | -6.6
O=P(OC1CCCCC1)(OC1CCCCC1)C(O)c1c(Cl)cccc1Cl (configuration not stated) | -1.2 | -3.3 | 6.3 | -4.7 | 36.2* | -1.5
O=C(NCc1ccccc1)C1COc2ccccc2O1 (configuration not stated) | -0.7 | / | -9.2 | -4.9 | / | -12.1
CCCSc1nnc(N2C(=O)CC(c3ccsc3)C3=C2CCCC3=O)s1 (configuration not stated) | -1.6 | -3.4 | 12.0 | -6.9 | 48.1* | 10.3
COCC(C)NC(=O)Cc1ccc(F)cc1 (configuration not stated) | -1.4 | / | / | / | / | 7.0
CCn1c(=O)c2c(n3cnnc13)-c1ccccc1CC21CCCCC1 | -1.1 | 27.6 | -0.6 | 1.3 | 56.3* | 0.2
O=C(Cc1ccc(Br)cc1)N1CCN(c2ccccc2)CC1 | -1.9 | 7.1 | -7.4 | -6.9 | -0.4 | 10.3
CCN(Cc1cc2ccc(C)cc2[nH]c1=O)C(=O)c1ccncc1 | -0.8 | -11.6 | 10.6 | -5.9 | 44.1* | 0.4
CCn1c(SCC(=O)Nc2nc(-c3ccc(C)cc3)cs2)nnc1-c1ccccc1O | -0.1 | 69.3* | 9.1 | -11.6 | 75.9* | -1.8
CCc1nnc(NS(=O)(=O)c2ccc(NC(=O)/C=C/c3ccc(OC)cc3OC)cc2)s1 | 0.1 | / | / | / | / | -5.0
Cc1sc(NC(=O)C2CCCCC2C(=O)O)c(C(N)=O)c1-c1ccc(C(C)(C)C)cc1 (configuration not stated) | -3.3 | 7.9 | 5.2 | -5.9 | 30.5* | -7.7
O=C(CN1CCN(c2ccc(F)cc2)CC1)Nc1ccc(F)c(F)c1 | -1.3 | 0.8 | -0.4 | -5.4 | 13.3 | -3.5
OC(CN1CCN(c2ccccc2)CC1)Cn1c2ccccc2c2ccccc21 (configuration not stated) | -0.4 | -0.6 | 3.0 | 0.2 | 36.5* | 9.3
O=C(c1ccc(COc2ccccc2Br)o1)N1CCCCCC1 | -1.8 | -0.8 | -20.6 | -6.0 | 38.0* | -3.6
O=C(CN1CCN(c2ccc(Cl)cc2)CC1)Nc1cccc(F)c1 | -0.1 | 8.5 | -0.8 | -2.0 | 30.5* | -4.2
O/N=C/c1ccccc1OCc1ccc(Cl)cc1 | -2.5 | 7.0 | -1.1 | -4.1 | 77.0* | 7.8
COC(=O)c1sc(NC(=O)c2ccc(Cn3cc(Cl)cn3)o2)c(C#N)c1C | -0.9 | 16.5 | -1.8 | -0.5 | 17.6 | -17.1
CCCn1c(SCC(=O)N2c3ccccc3Sc3ccccc32)nc2c1c(=O)n(C)c(=O)n2C | 2.9 | 14.3 | -21.7 | -3.2 | 32.1* | -3.9
CCC(C)[C@H](NC(=O)NCc1ccccc1)C(=O)O (some centres not stated) | -1.1 | -2.2 | 10.8 | -4.3 | 45.0* | -3.3
N#CC1=C(N)N(c2ccccc2Sc2ccccc2)C(=O)C1 | -0.7 | -7.1 | / | / | 34.8* | 7.4
COc1ccc2c(c1)c(=O)c(C(=O)O)c(-c1ccc3c(c1)OCO3)n2C | -0.2 | / | / | / | / | -9.1
CN1C(=O)/C(=C2\SC(N)=NC2=O)c2ccccc21 | -0.9 | -2.7 | -27.7 | -3.6 | 6.0 | 1.8
COc1cc(CC(=O)NNC(=O)c2cc(C)oc2C)cc(OC)c1OC | -0.5 | / | / | / | / | -2.6
SMILES | GALR2 agonist | PostGolgi yeast | S1P2 blocker | S1P2 ag | PostGolgi ctrl | GALR2 blocker
O=C(CCc1nc(-c2ccccc2F)no1)Nc1ccc(Oc2ccccc2)cc1 | -0.8 | -8.5 | -2.4 | -0.5 | 34.5* | 0.1
COc1ccc(N(CC(=O)NCc2cccs2)S(=O)(=O)c2cccnc2)cc1 | -3.1 | -7.3 | -10.2 | -0.4 | 30.1* | -0.1
O=C(C1COc2ccccc2O1)N1CCCC1 (configuration not stated) | -0.6 | 1.3 | 4.6 | -2.8 | 2.9 | -13.7
C=CCNCCOc1ccc(C(C)(C)c2ccccc2)cc1 | -0.5 | / | / | / | / | -9.8
Clc1ccccc1-c1nc2ccccc2c2nc3ccccc3n12 | 1.8 | / | / | / | / | -1.5
Cc1cc(Oc2ccc(C#N)cc2)nc(NCc2ccccc2)n1 | -1.0 | 4.3 | -6.2 | -9.9 | 30.7* | 19.8
CCc1cccc(NC(=O)Cn2ncn3c(cc4ccccc43)c2=O)c1 | 1.5 | -8.3 | -15.3 | -0.9 | -6.4 | -7.1
COC(=O)c1sc(N)c(C(=O)OC)c1COC(=O)CCNS(=O)(=O)c1ccc(C)cc1 | -1.4 | / | / | / | / | -1.5
COc1ccc2cc3cc(C(=O)NCCN4CCN(c5ccccc5F)CC4)oc3nc2c1 | -1.9 | 1.1 | 10.0 | -8.9 | 81.0* | 4.0
CCCSc1nc2c(cnn2-c2ccccc2)c(=O)[nH]1 | -0.7 | 7.6 | / | / | 32.6* | 7.9
CCCN(CCC)C(=O)CC(c1ccccc1)c1ccc(C)cc1O (configuration not stated) | -2.1 | 5.0 | -33.9 | -2.2 | 16.7 | -11.2
CCNc1nc(NCC)n2c(SC(C(=O)Nc3cc(C)ccc3OC)c3ccccc3)nnc2n1 (configuration not stated) | -0.9 | / | / | / | / | 8.0
COC(=O)c1sccc1NC(=O)C12CC3CC(CC(C3)C1)C2 | -1.1 | / | -22.6 | -0.9 | / | -7.1
O=C1CC(N2CCN(C3CC(=O)N(CCc4ccccc4)C3=O)CC2)C(=O)N1CCc1ccccc1 (configuration not stated) | -0.3 | -1.9 | 3.5 | -3.6 | 46.7* | -2.6
O=C(Nc1ccc(F)cc1)N(CCCN1CCOCC1)Cc1cc2cc3c(cc2[nH]c1=O)OCO3 | 0.1 | 8.2 | / | / | 2.0 | -5.3
COc1ccc(/C(C)=N/OCC(=O)N2CC3(C)CC2CC(C)(C)C3)cc1 (configuration not stated) | 0.0 | / | / | / | / | -14.2
CCC(=O)Nc1ccc(C(=O)NNC(=O)Cc2ccccc2)cc1 | -0.3 | / | / | / | / | -3.0
Clc1ccc(NC2(c3nnnn3C3CCCCC3)CCCCC2)cc1 | -4.0 | 2.8 | -2.1 | -6.2 | 20.0 | 3.2
CC(C)C(=O)N=C1SC2CS(=O)(=O)CC2N1Cc1ccccc1 (configuration not stated) | 0.6 | / | / | / | / | -10.7
COc1cccc(C(=O)Nc2ccc(N3CCN(Cc4ccccc4)CC3)cc2)c1 | -1.3 | 4.1 | -15.2 | 1.1 | -2.4 | -11.7
CCOC(=O)N/C(N)=N/c1nc2ccccc2s1 | -2.4 | -26.2 | 6.5 | -9.9 | 32.7* | -5.1
CC(C)(C)Nc1nc(N2CCCC2)nc(N2CCCC2)n1 | -1.1 | 8.4 | 46.7* | -7.1 | 27.2 | 3.5
O=C(CCCOc1ccc(Cl)cc1Cl)N1CCN(c2ccccn2)CC1 | -3.5 | -8.2 | / | / | 52.0* | 8.8
C=CCNCc1cccn1-c1ccccc1 | -0.3 | -1.4 | -6.6 | -7.2 | 34.4* | 2.5
Cc1ccc(/C(N)=N/OC(=O)c2cc(-c3ccccc3)nc3ccccc23)cc1 | -4.0 | 21.8 | 5.9 | -7.9 | 30.7* | 9.6
SMILES | GALR2 agonist | PostGolgi yeast | S1P2 blocker | S1P2 ag | PostGolgi ctrl | GALR2 blocker
CNC(=O)[C@@]1(C)C=C[C@@H](Cc2ccccc2)N1C(=O)OC | -0.8 | / | / | / | / | 5.6
CCOc1ccc(-n2c(C)nc3c(cnn3-c3ccc(Cl)cc3)c2=O)cc1 | -1.1 | 10.4 | -0.6 | -2.3 | 13.5 | 1.6
COc1ccc(OC)c(C(c2nnnn2CCC(C)C)N2CCN(C(=O)c3ccco3)CC2)c1 (configuration not stated) | -3.0 | 25.8 | -3.6 | -2.3 | 11.7 | 6.0
Cc1ccc(Cn2ncn3c(cc4ccccc43)c2=O)cc1 | -1.6 | 1.7 | 2.3 | -5.0 | 34.5* | 9.5
O=C(/C=C/c1ccccc1[N+](=O)[O-])Nc1cccnc1 | -0.4 | / | / | / | / | 7.7
COc1ccc(N=Cc2c(O)[nH]c3ccccc23)cc1 | -2.1 | -0.3 | -2.8 | -6.6 | 4.0 | 10.1
